# Measured values published in PubChem BioAssay (NCI).
# Compounds without any hit were thinned out: in the full panel of roughly 83,000, 20% have a hit.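 Cell lines were cultured in 96-well plates, exposed to a single compound concentration, and assessed for percent growth 48 hours later.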 Values without a mark were called inactive. Calls of active or inactive are those of the source. How the source made its calls: active means growth percent below 10; inactive means the rest.
# Columns and labels:
# Assay in all cases: NCI-60 one-dose screen, 48 h (100 = growth as untreated, 0 = no growth, -100 = all killed)
# Details in all cases: 10 µM
# T-47D breast = tested on: T-47D breast
# BT-549 breast = tested on: BT-549 breast
# MDA-MB-435 melanoma = tested on: MDA-MB-435 melanoma
# SW-620 colon = tested on: SW-620 colon
# MCF7 breast = tested on: MCF7 breast
# HCC-2998 colon = tested on: HCC-2998 colon
# KM12 colon = tested on: KM12 colon
# MDA-MB-468 breast = tested on: MDA-MB-468 breast
# HCT-116 colon = tested on: HCT-116 colon
SMILES,growth (T-47D breast),growth (BT-549 breast),growth (MDA-MB-435 melanoma),growth (SW-620 colon),growth (MCF7 breast),growth (HCC-2998 colon),growth (KM12 colon),growth (MDA-MB-468 breast),growth (HCT-116 colon)
C/C(=C\c1ccc(O)cc1O)c1ccc2ccc(O)cc2[o+]1,56%,45.5%,21.4%,44.8%,22.2%,61.4%,22.5%,64%,–
N#Cc1c(-c2ccc(F)cc2)nc(SCc2ccc(F)cc2)nc1N1CCOCC1,73.2%,64.3%,93.5%,85.5%,63.7%,87.4%,87.2%,62.1%,–
N#Cc1c(NC(=O)c2ccc(C(F)(F)F)cc2C(F)(F)F)sc2c1CCC(=O)C2,-22.7% (active),-65.3% (active),-53.6% (active),-43.7% (active),-10.6% (active),-2.99% (active),-34.2% (active),-79.9% (active),–
NC(=Nc1ccc(OCCCCCCCCn2ccnn2)cc1)c1ccccc1,40%,56.6%,–,32.4%,13.8%,23.8%,18.2%,24%,–
CCOC(=O)CNC(=O)CN(Cc1ccccc1)C(=O)[C@@]1(C)CCC[C@]2(C)[C@H]3CC4C(C(C)C)=C[C@]3(CC[C@H]21)[C@@H]1C(=O)CCC(=O)[C@H]41,52.2%,67.8%,70.6%,49.8%,13.1%,37.8%,77.7%,3.12% (active),–
O/N=C(\CSc1nnc(-c2c[nH]c3ccccc23)n1-c1ccccc1)c1ccc(Br)cc1,5.96% (active),-72.7% (active),-100% (active),-86.3% (active),-42.5% (active),-66.5% (active),2.11% (active),-94.5% (active),–
COc1ccc2[nH]cc(/C=N/Nc3ccc(Br)cn3)c2c1,22.3%,-2.65% (active),13.8%,19.2%,3.69% (active),10.2%,-0.565% (active),-40.9% (active),–
CS(=O)(=O)Nc1ccc(-c2ccc3c(c2)ncn3-c2ccc(NC(=O)Nc3ccc(Cl)c(C(F)(F)F)c3)cc2)cc1,-31.2% (active),-83.8% (active),-85.4% (active),-67% (active),-77.8% (active),-73.6% (active),-57.8% (active),-50.7% (active),–
O=C(c1ccc(Cl)cc1)C1[C@H](c2ccc(Br)cc2)[C@@H](c2ccccc2)NC12C(=O)Nc1ccc(Br)cc12 (some centres undefined),-54% (active),-73.3% (active),-88.8% (active),-71.6% (active),-43.3% (active),-98.5% (active),-50.8% (active),-98.9% (active),–
COc1ccc(NC(=O)Nc2ccc(OCC(=O)N=Nc3c(O)[nH]c4ccc([N+](=O)[O-])cc34)cc2)cc1,32.6%,27.5%,106%,98.3%,38.2%,66.6%,18%,30.2%,–
Cc1ccc(C(=O)Nc2ccc(-n3c(C)nc4c(cnn4-c4ccccc4)c3=O)cc2)cc1,34.6%,59.2%,70.5%,86.2%,47.8%,88.4%,77.5%,21.1%,–
CC1=C2C(=C[C@@](C)(COCOCCCl)[C@@H]2O)C(=O)[C@](C)(O)C12CC2,–,-81.2% (active),-81.1% (active),0.591% (active),-46.2% (active),-91.7% (active),0.906% (active),–,12.6%
Nc1cccnc1/C=N/NC(=S)NCCNC(=O)c1ccc(-n2nc(-c3ccccc3O)nc2-c2ccccc2O)cc1,7.42% (active),-5.4% (active),53.8%,58.5%,5.17% (active),-7.32% (active),11.6%,-56.1% (active),–
NS(=O)(=O)c1ccc(NC(=O)CSc2ccc(-c3ccccc3)nn2)c(Br)c1,37.4%,46.3%,94.4%,99.5%,79%,77.9%,85.3%,98%,–
Cc1ccc2nc(-c3ccc(-c4nnc(SCC(=O)Nc5ccc(Cl)cc5)o4)cc3)[nH]c2c1,65.1%,65.9%,49.1%,3.49% (active),-16.1% (active),67.5%,50.8%,46.8%,–
Oc1ccc(/C=C2\CCCc3cc4ccc(O)cc4[o+]c32)c(O)c1,18.3%,23.3%,-40.7% (active),20.5%,10.8%,31%,6.02% (active),-13.8% (active),–
O=C(Cc1ccc2c(c1)CN(C1CCC(=O)NC1=O)C2=O)NCCc1ccccc1 (centres undefined),1.71% (active),-37.2% (active),35%,10.6%,18.9%,–,6.24% (active),-46.1% (active),–
Cc1nc(Nc2nc(C)c3ccc(OCCN4CCOCC4)cc3n2)[nH]c(=O)c1C,–,-74.2% (active),-50.8% (active),8.56% (active),0.281% (active),-72.8% (active),6.49% (active),–,6.7% (active)
COc1ccc2nc(Cl)c(-c3cc(-c4ccccc4)nc(N)n3)cc2c1,30.6%,-11.1% (active),45.5%,-60.2% (active),4.28% (active),62.6%,-0.39% (active),14.9%,–
CC(=O)C1=C(C)NC(SCC(=O)Nc2ccc(S(=O)(=O)Nc3cc(C)on3)cc2)=NC1c1ccccc1 (centres undefined),99.3%,114%,99.6%,106%,87.5%,112%,99.8%,111%,–
CC(=O)Nc1ccc(-c2cn(-c3cccc(C(=O)Nc4cc(C(F)(F)F)cc(C(F)(F)F)c4)c3)nn2)cn1,33.9%,-39.6% (active),-34.3% (active),-31.5% (active),-25% (active),-62.1% (active),-27.6% (active),-46.5% (active),–
Brc1ccc(N/N=C/c2c[nH]c3ccccc23)nc1,–,-2.29% (active),30.4%,20.8%,9.88% (active),-1.13% (active),0.217% (active),-35.5% (active),6.45% (active)
OCCNc1oc(-c2ccccc2)nc1[P+](c1ccccc1)(c1ccccc1)c1ccccc1,–,-27.9% (active),4.92% (active),13.5%,2.37% (active),9.06% (active),-35.9% (active),-43.2% (active),7.76% (active)
O=C(c1ccc(O)cc1)C1[C@H](c2ccccc2Br)[C@@H](c2ccccc2)NC12C(=O)Nc1ccc(Cl)cc12 (some centres undefined),–,15.7%,-16.4% (active),-0.351% (active),-17.2% (active),-73.2% (active),-20.7% (active),-47.1% (active),18.4%
COc1cccc(-c2nn(-c3ccccc3)cc2-c2ccnc(NCCCNC(=O)Nc3ccc(F)cc3)c2)c1,–,-20.6% (active),-59% (active),14.5%,-15.5% (active),-25.1% (active),5.44% (active),-54.7% (active),–
O=c1oc2ccc(-c3ccc(F)cc3F)cc2c(=O)n1-c1ccc(F)cc1,–,-25.8% (active),0.996% (active),10.2%,-4.67% (active),7.52% (active),-0.662% (active),-29.8% (active),8.96% (active)
CNC(=O)c1cc(-c2ccc(NC(=O)Nc3ccc(C)cc3)cc2)nc2cccnc12,–,104%,109%,104%,45.6%,–,102%,-14.3% (active),89.7%
C=C(C)[C@@H]1CC[C@]2(C(=O)OC)CC[C@]3(C)[C@H](CC[C@@H]4[C@@]5(C)CC[C@H](N)C(C)(C)[C@@H]5CC[C@]43C)[C@@H]12,–,-63.6% (active),-97% (active),-75.6% (active),-85.4% (active),-93.6% (active),-82.3% (active),-97.2% (active),-98.3% (active)
CCOc1ccc(Nc2nc3ccccc3nc2Nc2ccc(OCC)cc2)cc1,–,70.7%,52.9%,75.5%,32.9%,90.2%,47.4%,25.4%,17.8%
COc1ccc(-c2nc(S(=O)(=O)c3ccccc3)c(S(C)(=O)=O)o2)cc1,–,3.82% (active),-60.2% (active),-25.3% (active),-57.5% (active),-26.8% (active),66%,-88.1% (active),0.823% (active)
